In the supplement of paper PMC12669032:

Key:
Assay in all cases: growth AUC relative to DMSO control (median of replicates) (fraction); higher = more growth (less inhibition), active = hit call of the paper
Settings in all cases: 20 µM; 24 h;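 active = AUC reduced over 20% with Padj below 0.05 in at least 2 of 3 replicates; inactive = otherwise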
Coprococcus comes = test system: Coprococcus comes
Procedure, shortened: (§1)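 Each value is the median of three biological replicates, grown on separate days, of a gut bacterial monoculture incubated anaerobically at 37 °C in mGAM with 20 µM compound (1% DMSO). Cultures started at OD600 0.05 and were read at OD600 hourly for 24 h, with the minimum OD set to 0. Area under the growth curve was normalised to the plate median of solvent-only wells, or to row and column medians on the industrial chemical plate.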

Escherichia coli ED1a = test system: Escherichia coli ED1a
Procedure, shortened: as §1

Escherichia coli IAI1 = test system: Escherichia coli IAI1
Procedure, shortened: as §1

Eubacterium rectale = test system: Eubacterium rectale
Procedure, shortened: as §1

[1] = test system: Fusobacterium nucleatum subsp. animalis
Procedure, shortened: as §1

Lactobacillus gasseri = test system: Lactobacillus gasseri
Procedure, shortened: as §1

Lactobacillus paracasei = test system: Lactobacillus paracasei
Procedure, shortened: as §1

Odoribacter splanchnicus = test system: Odoribacter splanchnicus
Procedure, shortened: as §1

[2] = test system: Parabacteroides distasonis
Procedure, shortened: as §1

Parabacteroides merdae = test system: Parabacteroides merdae
Procedure, shortened: as §1

Roseburia intestinalis = test system: Roseburia intestinalis
Procedure, shortened: as §1

Streptococcus salivarius = test system: Streptococcus salivarius
Procedure, shortened: as §1

Measured: growth AUC

O=C1C2CC=CCC2C(=O)N1SC(Cl)(Cl)Cl (configuration not stated)
inactive: Coprococcus comes 1.03 | Escherichia coli ED1a 1.02 | Escherichia coli IAI1 1.02 | Eubacterium rectale 1.1 | [1] 1.1 | Lactobacillus gasseri 1.06 | Lactobacillus paracasei 1.01 | Odoribacter splanchnicus 0.999 | [2] 1.07 | Parabacteroides merdae 1.02 | Roseburia intestinalis 1.01 | Streptococcus salivarius 1.05

COC(=O)c1ccccc1S(=O)(=O)NC(=O)Nc1nc(C)cc(C)n1
inactive: Coprococcus comes 1 | Escherichia coli ED1a 0.993 | Escherichia coli IAI1 0.985 | Eubacterium rectale 1.07 | [1] 1 | Lactobacillus gasseri 0.94 | Lactobacillus paracasei 0.948 | Odoribacter splanchnicus 1.07 | [2] 1.04 | Parabacteroides merdae 0.987 | Roseburia intestinalis 0.944 | Streptococcus salivarius 0.982

COC(=O)NCc1cc(/C(C)=N\OCc2cccc(C)n2)ccc1Cl
inactive: Coprococcus comes 1.05 | Escherichia coli ED1a 0.979 | Escherichia coli IAI1 0.995 | Eubacterium rectale 1.08 | [1] 0.934 | Lactobacillus gasseri 0.893 | Lactobacillus paracasei 0.969 | Odoribacter splanchnicus 1 | [2] 0.772 | Parabacteroides merdae 0.947 | Roseburia intestinalis 1.01 | Streptococcus salivarius 0.974

CC1(C(=O)Nc2ccc(O)c(Cl)c2Cl)CCCCC1
inactive: Coprococcus comes 0.965 | Escherichia coli ED1a 1.01 | Escherichia coli IAI1 0.991 | Eubacterium rectale 0.973 | [1] 0.915 | Lactobacillus gasseri 1.03 | Lactobacillus paracasei 0.949 | Odoribacter splanchnicus 0.907 | [2] 1.05 | Parabacteroides merdae 0.993 | Roseburia intestinalis 0.86 | Streptococcus salivarius 0.967

CNC(=O)/C=C(\C)OP(=O)(OC)OC
inactive: Coprococcus comes 1.05 | Escherichia coli ED1a 1.05 | Escherichia coli IAI1 1.02 | Eubacterium rectale 0.999 | [1] 1.02 | Lactobacillus gasseri 1.03 | Lactobacillus paracasei 1.06 | Odoribacter splanchnicus 0.989 | [2] 1.03 | Parabacteroides merdae 1.01 | Roseburia intestinalis 1.07 | Streptococcus salivarius 1.04

CC(=O)O.CC(=O)O.CC(=O)O.NC(N)=NCCCCCCCCNCCCCCCCCN=C(N)N
active: Coprococcus comes 0.0653 | Eubacterium rectale 0.0201 | Odoribacter splanchnicus 0.0272 | [2] 0.213 | Parabacteroides merdae 0.025 | Roseburia intestinalis 0.029 | Streptococcus salivarius 0.454
inactive: Escherichia coli ED1a 0.966 | Escherichia coli IAI1 0.822 | [1] 0.729 | Lactobacillus gasseri 0.89 | Lactobacillus paracasei 0.834

CNC(=O)O/N=C(\C)C(C)S(C)(=O)=O (configuration not stated)
inactive: Coprococcus comes 1.02 | Escherichia coli ED1a 0.961 | Escherichia coli IAI1 0.979 | Eubacterium rectale 1.03 | [1] 0.972 | Lactobacillus gasseri 0.905 | Lactobacillus paracasei 0.894 | Odoribacter splanchnicus 1.11 | [2] 0.955 | Parabacteroides merdae 0.956 | Roseburia intestinalis 0.95 | Streptococcus salivarius 0.972

CNC(=O)N(C)c1nc2ccccc2s1
inactive: Coprococcus comes 0.992 | Escherichia coli ED1a 0.999 | Escherichia coli IAI1 0.991 | Eubacterium rectale 0.958 | [1] 0.971 | Lactobacillus gasseri 0.994 | Lactobacillus paracasei 0.949 | Odoribacter splanchnicus 0.988 | [2] 0.972 | Parabacteroides merdae 1.02 | Roseburia intestinalis 0.989 | Streptococcus salivarius 1

CCCSP(=O)(OCC)Oc1ccc(Br)cc1Cl (configuration not stated)
inactive: Coprococcus comes 1.01 | Escherichia coli ED1a 1.01 | Escherichia coli IAI1 1.04 | Eubacterium rectale 0.993 | [1] 1.11 | Lactobacillus gasseri 0.976 | Lactobacillus paracasei 1.1 | Odoribacter splanchnicus 1.04 | [2] 0.871 | Parabacteroides merdae 0.994 | Roseburia intestinalis 1.01 | Streptococcus salivarius 1.01

CC(C)(C)c1cc([N+](=O)[O-])cc([N+](=O)[O-])c1O
inactive: Coprococcus comes 0.859 | Escherichia coli ED1a 0.93 | Escherichia coli IAI1 0.923 | Eubacterium rectale 0.908 | [1] 0.638 | Lactobacillus gasseri 0.852 | Lactobacillus paracasei 0.859 | Odoribacter splanchnicus 0.722 | [2] 0.83 | Parabacteroides merdae 0.942 | Roseburia intestinalis 0.802 | Streptococcus salivarius 0.848

CCN(CC)C(=O)/C(Cl)=C(/C)OP(=O)(OC)OC
inactive: Coprococcus comes 0.978 | Escherichia coli ED1a 0.942 | Escherichia coli IAI1 0.953 | Eubacterium rectale 1.08 | [1] 1 | Lactobacillus gasseri 0.886 | Lactobacillus paracasei 0.969 | Odoribacter splanchnicus 0.935 | [2] 0.888 | Parabacteroides merdae 0.978 | Roseburia intestinalis 1.01 | Streptococcus salivarius 0.994
